According to PubChem BioAssay (NCATS):
Inconclusive results are not listed. Active and inactive are the calls of the source. Calls follow the shape of the dose curve; as a rule, active = well fitted inhibition curve with a large enough effect; inconclusive = small, poorly fitted or top-dose-only effect; inactive = flat fitted curve, though single readings scatter.

Key:
Test in all cases: qHTS profiling for inhibitors of Plasmodium falciparum proliferation (AID 504749); also: nearly all actives have a fitted effect of over 60% in size
3D7 = details: P. falciparum in erythrocytes, SYBR Green DNA, 72 h; series mostly up to 28.7 µM
How it was run: (§1)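 Readout was DNA-dye fluorescence from lysed cultures, ex 485/em 535 nm. Parasitized red cells had grown 72 h with compound; data scaled between 0.29 uM artemisinin and DMSO wells and corrected using vehicle-only plates.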

AA1029 = details: P. falciparum in erythrocytes, SYBR Green DNA, 72 h; series mostly up to 28.7 µM
How it was run: as §1

AS120 = details: P. falciparum in erythrocytes, SYBR Green DNA, 72 h; series mostly up to 28.7 µM
How it was run: as §1

ATS189 = details: P. falciparum in erythrocytes, SYBR Green DNA, 72 h; series mostly up to 28.7 µM
How it was run: as §1

ATS95 = details: P. falciparum in erythrocytes, SYBR Green DNA, 72 h; series mostly up to 28.7 µM
How it was run: as §1

CP194 = details: P. falciparum in erythrocytes, SYBR Green DNA, 72 h; series mostly up to 28.7 µM
How it was run: as §1

CP201 = details: P. falciparum in erythrocytes, SYBR Green DNA, 72 h; series mostly up to 28.7 µM
How it was run: as §1

CP203 = details: P. falciparum in erythrocytes, SYBR Green DNA, 72 h; series mostly up to 28.7 µM
How it was run: as §1

CP211 = details: P. falciparum in erythrocytes, SYBR Green DNA, 72 h; series mostly up to 28.7 µM
How it was run: as §1

CP247 = details: P. falciparum in erythrocytes, SYBR Green DNA, 72 h; series mostly up to 28.7 µM
How it was run: as §1

CP250 = details: P. falciparum in erythrocytes, SYBR Green DNA, 72 h; series mostly up to 12.8 µM
How it was run: as §1

CP252 = details: P. falciparum in erythrocytes, SYBR Green DNA, 72 h; series mostly up to 12.8 µM
How it was run: as §1

CP256 = details: P. falciparum in erythrocytes, SYBR Green DNA, 72 h; series mostly up to 28.7 µM
How it was run: as §1

CP262 = details: P. falciparum in erythrocytes, SYBR Green DNA, 72 h; series mostly up to 28.7 µM
How it was run: as §1

CP265 = details: P. falciparum in erythrocytes, SYBR Green DNA, 72 h; series mostly up to 12.8 µM
How it was run: as §1

CP325 = details: P. falciparum in erythrocytes, SYBR Green DNA, 72 h; series mostly up to 28.7 µM
How it was run: as §1

CP329 = details: P. falciparum in erythrocytes, SYBR Green DNA, 72 h; series mostly up to 28.7 µM
How it was run: as §1

DIV30 = details: P. falciparum in erythrocytes, SYBR Green DNA, 72 h; series mostly up to 28.7 µM
How it was run: as §1

N140 = details: P. falciparum in erythrocytes, SYBR Green DNA, 72 h; series mostly up to 28.7 µM
How it was run: as §1

TAB109 = details: P. falciparum in erythrocytes, SYBR Green DNA, 72 h; series mostly up to 12.8 µM
How it was run: as §1

Measured: Potency

C[C@]12CC[C@H](OS(=O)(=O)O)CC1=CCC1C2CC[C@]2(C)C(=O)CC[C@@H]12 (stereo not given in full)
inactive: 3D7 | AA1029 | AS120 | ATS189 | ATS95 | CP194 | CP201 | CP203 | CP211 | CP247 | CP250 | CP252 | CP256 | CP262 | CP265 | CP325 | CP329 | DIV30 | N140 | TAB109
